Among all 300,000 compounds or so, about 5,200 (1.7%) were called active. This excerpt belongs to a sample that is enriched for actives. A number with no mark means an inactive call.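 Rule for the calls: active = mean replicate activation of at least 50% with a set share of replicates each reaching 50%; inconclusive = only one of those two conditions met; inactive = mean below 50% and too few replicates reaching it.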

The assay can be described thus: HSF-1 response element luciferase induction – NIH3T3-HGL cells, MG132 stress, luminescence, single point, primary screen (AID 504408).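 Note: 0% = median of the neutral control wells and 100% = twice that signal.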 The settings on record: NIH3T3-HGL HSF-1 luciferase reporter, MG132, 8 h; at 9 µM; active compounds read high; 100% = twice DMSO control signal. Background: Reporter assays use an easily measured gene product as a stand-in for the process of interest.
In the case of `NC(=S)N/N=C/c1ccc([N+](=O)[O-])cc1`, the activation was 19.9%.

As to `COc1ccccc1/C=N/Nc1nc(C)c(C(C)=O)s1`, the activation is 55.9% (active).

Regarding `CN(CC(=O)Nc1cccc(F)c1)C(=O)C1=COCCO1`, the activation was 3.81%.

For the compound `COc1ccc(-c2c(C#Cc3ccccc3)c3ccccc3n2C)cc1`, the activation is 64.2% (active).

For `CCOc1ccc(NC(=S)N2CCCCCC2)cc1`, the activation is 65.8% (active).

Consider `CC(=O)Nc1ccc(-c2csc(NC(=O)Nc3ccccc3)n2)cc1`, for which the activation is -8.14%.

Turning to `O=C(NCc1ccncc1)c1ccc(NS(=O)(=O)c2cccc([N+](=O)[O-])c2)cc1`, the activation was 5.25%.

Regarding `CC(C)(C)N1C(=O)[C@H]2[C@@H](c3ccc(Br)cc3)N3C(=O)N(c4cccc(Cl)c4)C(=O)[C@@]3(C)[C@H]2C1=O`, the activation was -6%.

Turning to `O=C1/C(=C\c2ccc(O)cc2)CCC1CNc1ccc(Cl)cc1` (centres undefined), the activation was -5.88%.

`CN1C(=O)c2ccc(C(=O)Nc3ccc(Br)cn3)cc2C1=O`: the activation is -4.17%.

On to `O=C(COC(=O)c1ncc(Cl)c(Cl)c1Cl)NNC(=O)c1ccccc1`, for which the activation is 3.3%.

As for `O=C(Cc1ccc(Br)cc1)NCCc1ccccc1`, the activation was 18.4%.

For the compound `O=c1oc(/C=C/c2ccccc2)nc2ccccc12`, the activation was -13.5%.

Consider `O=C(NNC(=O)c1cc2c(s1)CCCC2)c1ccccc1`, for which the activation was 5.42%.

For the compound `CN(C)S(=O)(=O)c1ccc(N2CCCC2)c(C(=O)Nc2ccc(Br)cc2F)c1`, the activation was 14.1%.

As to `N#C/C(=C/c1cccc([N+](=O)[O-])c1)c1nnc2n1CCCCC2`, the activation was -2.78%.

For `COc1cc(C2C(C(=O)c3cccs3)=C(O)C(=O)N2CCN2CCOCC2)ccc1OCCC(C)C` (centres undefined), the activation was -4.43%.

Regarding `C#CCOc1ccccc1/C=C1/C(=O)ON=C1C`, the activation is -2.14%.

`O=C(CSc1ccc(-c2ccc(-n3cccn3)cc2)nn1)Nc1ccc([N+](=O)[O-])cc1`: the activation is 8.59%.

In the case of `COc1ccc(/C=N/Nc2ccccc2C(=O)O)cc1`, the activation was 12.9%.

As to `Cc1ccc(S(=O)(=O)CCC(=O)OCC(=O)N(C)C2CCS(=O)(=O)C2)cc1` (centres undefined), the activation was 2.33%.

Regarding `Cc1ccc(CSCC(=O)N(C)CC(=O)Nc2cccc(F)c2)cc1`, the activation is 4.88%.

With `COc1ccccc1NC(=O)CCCc1c[nH]c2ccccc12`, the activation was -2.42%.

On to `c1cnc(Nc2nc(-c3ccc4ccccc4c3)cs2)nc1`, for which the activation was 38.8%.

For the compound `Cc1ccccc1Nc1nc(N)nc(CSc2nnc3ccccn23)n1`, the activation was -3.03%.

`CN(C)c1ccnc(Oc2ccc(F)cc2)c1C#N`: the activation is 3.38%.

Regarding `O=C(NCCS(=O)(=O)N1CCN(c2ccccc2)CC1)c1ccco1`, the activation is 4.49%.

Turning to `COc1cc(NC(=S)NCc2ccco2)c(OC)cc1Cl`, the activation was 62.1% (active).

For `O=C(CNC(=O)c1ccccc1Br)NCCSc1ccc(Br)cc1`, the activation was 8.99%.

Take `Nc1nc(Nc2ccccc2)nc(NCCO)c1[N+](=O)[O-]`: the activation was 12.4%.

As for `COc1ccc(/C=C/C(=O)OCC(=O)Nc2cccc(Oc3ccccc3)c2)c(OC)c1`, the activation was 35.6%.

Turning to `Cc1ccc(S(=O)(=O)NCCC(=O)NNC(=O)C2COc3ccccc3O2)cc1` (centres undefined), the activation was 5.45%.

On to `CCn1c2ccccc2c2cc(NC(=O)CNC)ccc21`, for which the activation is -4.5%.

For `Cc1ccc(NS(=O)(=O)c2ccc(C(=O)NCCCN3CCOCC3)cc2)cc1`, the activation is -3.65%.

Take `CC(=O)NC(Cc1c[nH]c2ccccc12)C(=O)O` (centres undefined): the activation was 56% (active).

`O=C(Nn1c(-c2ccccc2)nc2ccccc2c1=O)c1ccc([N+](=O)[O-])cc1`: the activation is 19.1%.

As for `O=C(Cn1ncc(N2CCCC2)c(Br)c1=O)c1ccc(Cl)cc1`, the activation is 75.4% (active).

For the compound `Cc1ccc(-c2cc(C(=O)N/N=C/C=C/c3ccco3)c3ccccc3n2)cc1C`, the activation is -41.2%.

Take `Cn1c2ccccc2c(=O)c2c(=O)n(Cc3ccco3)c(COc3ccccc3)nc21`: the activation was 17.1%.

As to `O=C(Nc1ccc(Cl)cn1)c1ccc2c(c1)OCCO2`, the activation was 9.46%.

On to `C=CCOc1cccc(C2C(C(=O)c3ccc(C)o3)=C(O)C(=O)N2c2nnc(C)s2)c1` (centres undefined), for which the activation was -4.03%.

For `COc1cc(SC)ccc1C(=O)Nc1cc(C)ccn1`, the activation is 55.7% (active).

For the compound `CCOC(=O)c1ccc(NC(=S)N2CCCC2)cc1`, the activation is 17.9%.

As for `O=C(C(Cl)Cl)N1CCN(c2ccccn2)CC1`, the activation is 3.47%.

As for `O=C1CCCC2=C1C(c1ccccc1)n1c(s/c(=C/c3cccc(F)c3)c1=O)=N2` (centres undefined), the activation is -4.55%.

Consider `CCOc1ccc2nc(C(=O)N3CCCC(C)C3)sc2c1` (centres undefined), for which the activation is 76.7% (active).

Turning to `O=C1c2ccccc2NC(c2ccc(-c3cccc(Cl)c3)o2)N1O` (centres undefined), the activation was 76.4% (active).

As for `Cc1ccc(-c2cc(=O)[nH]c(NCc3ccccc3)n2)cc1`, the activation was 11.6%.

As to `N#CC(=C1CCCC1)c1nc(-c2ccc(Cl)cc2)cs1`, the activation was 62.5% (active).

In the case of `CCCCOc1ccc(-c2ncc(C(=O)OCC)c(N)n2)cc1`, the activation was 23.3%.

Turning to `COc1cc(/C=N/NC(=O)c2cc(-c3ccccc3C)nc3ccccc23)cc(OC)c1O`, the activation is 18.6%.

For the compound `Cc1cc(C(=O)N/N=C/c2ccc(N3CCOCC3)cc2)c(C)o1`, the activation was -5.06%.

As for `CCc1nnc(NC(=O)/C=C/c2ccc(C)o2)s1`, the activation was 3.89%.

On to `Cc1cc(=O)[nH]c(SCC(=O)Nc2ccc(Br)cc2)n1`, for which the activation is 2.91%.

In the case of `CC(/C=N/NC(=O)c1cc(-c2ccc3ccccc3c2)n[nH]1)=C\c1ccco1`, the activation was 71.5% (active).

As for `O=C(Cc1cc(=O)[nH][nH]1)N/N=C/c1ccccc1[N+](=O)[O-]`, the activation was -2.04%.

With `COc1cccc(N2CC(C(=O)NCc3n[nH]c(=O)c4ccccc34)CC2=O)c1` (centres undefined), the activation is 8.81%.

On to `Cc1nc(C)c(C(=O)N(c2ccc(C)c(C)c2)C(C(=O)NCc2ccco2)c2ccccc2)s1` (centres undefined), for which the activation is -5.39%.

For the compound `COc1ccccc1CCNC(=O)C(=O)NCCC1CCCCN1S(=O)(=O)c1cccs1` (centres undefined), the activation was 18%.

The record behind these values is PubChem BioAssay AID504408 (Broad Institute, 2011).
